{"source": "PubChem BioAssay", "note": "Some of the results follow. The source made the active and inactive calls. Unless noted, no rule for the calls is given here.", "data": [{"test_system": "not listed separately", "experiment": "lowers stimulated NF-kB luciferase signal in Jurkat – cell-based, luminescence, single concentration, T-cell NF-kB inhibitor project, confirmation (AID 435020;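 active = inhibition reaching about 45% at 4 µM in either replicate, limit read from the data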;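 also: plate controls were PMA/ionomycin stimulated DMSO wells for no effect and unstimulated DMSO wells for full effect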)", "conditions": "PMA/ionomycin-induced, 16 h, at 4 µM, stronger effect = higher value", "values": [{"smiles": "CCCCCCCCCCCCn1ccc(=N)cc1", "inhibition": "80.3% (active)"}, {"smiles": "Cc1cc2ccccn2c1C(C[N+](=O)[O-])c1c(F)cccc1Cl", "note": "(configuration not stated)", "inhibition": "6.25% (inactive)"}, {"smiles": "CCOc1ccc(-c2cc(C)[n+](CCN(CC)CC)c(-c3ccc(OCC)cc3)c2)cc1", "inhibition": "21.7% (inactive)"}, {"smiles": "C[C@]12CC[C@H](O)C[C@H]1CC[C@@H]1C2CC[C@]2(C)[C@@H](C3=CC(=O)OC3)[C@@H](O)C[C@]12O", "note": "(some centres not stated)", "inhibition": "-17.1% (inactive)"}]}, {"test_system": "not listed separately", "experiment": "apoptosome-driven caspase-3 activation blockers – biochemical, fluorescence, DEVD-Rh110, 20 µM, confirmation (AID 504614;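 active = mean inhibition of at least 40% at 20 µM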;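 also: plate controls were DMSO wells for no effect and DEVD-CHO caspase inhibitor control wells for full effect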)", "conditions": "reconstituted apoptosome, caspase-3 DEVD-Rh110 fluorescence; at 20 µM; stronger effect = higher value", "values": [{"smiles": "CC(Cc1ccccc1)NCCC(c1ccccc1)c1ccccc1", "note": "(configuration not stated)", "inhibition": "12.8% (inactive)"}, {"smiles": "CCCCCn1c(=O)c(C(=O)Nc2c(C)n(C)n(-c3ccccc3)c2=O)c(O)c2ccccc21", "inhibition": "42.9% (active)"}, {"smiles": "CCCCCCCCCCCCn1ccc(=N)cc1", "inhibition": "32% (inactive)"}, {"smiles": "CCOC(=O)c1c(N)n(Cc2ccccc2)c2nc3ccccc3nc12", "inhibition": "12.5% (inactive)"}, {"smiles": "CNCC(O)c1cc(F)c(OCc2ccccc2)c(OCc2ccccc2)c1F", "note": "(configuration not stated)", "inhibition": "12.9% (inactive)"}]}, {"test_system": "not listed separately", "experiment": "detection-step artefacts after completed caspase reaction – biochemical, fluorescence, Rh110, 20 µM, artefact control for Apaf-1 inhibitor project, confirmation (AID 504615;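 active = signal rise of 40% or more at 20 µM, treated as a fluorescence artifact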)", "conditions": "quenched caspase reaction, at 20 µM, stronger effect = higher value", "values": [{"smiles": "CC(Cc1ccccc1)NCCC(c1ccccc1)c1ccccc1", "note": "(configuration not stated)", "activation (fluorescence interference)": "7.45% (inactive)"}, {"smiles": "CCCCCn1c(=O)c(C(=O)Nc2c(C)n(C)n(-c3ccccc3)c2=O)c(O)c2ccccc21", "activation (fluorescence interference)": "-2.75% (inactive)"}, {"smiles": "CCCCCCCCCCCCn1ccc(=N)cc1", "activation (fluorescence interference)": "3.55% (inactive)"}, {"smiles": "CCOC(=O)c1c(N)n(Cc2ccccc2)c2nc3ccccc3nc12", "activation (fluorescence interference)": "5.83% (inactive)"}, {"smiles": "CNCC(O)c1cc(F)c(OCc2ccccc2)c(OCc2ccccc2)c1F", "note": "(configuration not stated)", "activation (fluorescence interference)": "12.9% (inactive)"}]}, {"test_system": "not listed separately", "experiment": "Brca1-Bard1 BiLC signal decrease – luminescence, single concentration, counter-screen for Mdm2/MdmX interaction inhibitor project, confirmation (AID 504668)", "conditions": "Brca1/Bard1 bimolecular luciferase complementation counterscreen, at 8 µM, stronger effect = higher value", "values": [{"smiles": "CC(C)c1oc(=O)cc2c1[C@@H](O)[C@H]1OC(=O)[C@@]3(C)C[C@@H](O)[C@@H](O)[C@@]2(C)C13", "note": "(some centres not stated)", "inhibition": "29.6% (active)"}, {"smiles": "CCn1nc(-c2ccccc2)nc2c(=O)n(C)c(=O)nc1-2", "inhibition": "23.3% (active)"}, {"smiles": "CCOc1ccc(-c2cc(C)[n+](CCc3ccc(OC)c(OC)c3)c(-c3ccc(OCC)cc3)c2)cc1", "inhibition": "35.8% (active)"}, {"smiles": "C[C@@H]1O[C@@H](O[C@H]2C[C@@H](O)[C@]3(CO)[C@@H]4C(CC[C@]3(O)C2)[C@@]2(O)CC[C@H](C3COC(=O)C3)[C@@]2(C)C[C@H]4O)[C@H](O)[C@H](O)[C@H]1O", "note": "(some centres not stated)", "inhibition": "24.4% (active)"}, {"smiles": "C[C@@H]1O[C@@H](O[C@H]2C[C@@H](O)[C@]3(CO)[C@H]4[C@H](O)C[C@]5(C)[C@@H](C6COC(=O)C6)CC[C@]5(O)[C@@H]4CC[C@]3(O)C2)[C@H](O)[C@H](O)[C@H]1O", "note": "(some centres not stated)", "inhibition": "26.8% (active)"}, {"smiles": "Cc1cc(O)c2c(c1)C(=O)C13C(=C2O)C(=O)[C@H]2[C@@H](O)[C@@H]1[C@H]1[C@H](O)[C@@H]3C(=O)C3=C(O)c4c(O)cc(C)cc4C(=O)C312", "note": "(some centres not stated)", "inhibition": "29.6% (active)"}, {"smiles": "c1ccc2c(N3CCNCC3)nsc2c1", "inhibition": "29.6% (active)"}, {"smiles": "C/C=C(\\C)C(=O)OC1C(C)=C2C(C1OC(=O)CCCCC)C(C)(OC(C)=O)CC(OC(=O)CCC)C1(O)C2OC(=O)C1(C)O", "note": "(configuration not stated)", "inhibition": "24.1% (active)"}, {"smiles": "CCOC(=O)c1ccc(-[n+]2c(-c3ccccc3)cc(-c3ccccc3)cc2-c2ccccc2)cc1", "inhibition": "23.6% (active)"}, {"smiles": "Cn1c(NN=O)nc2ccccc21", "inhibition": "35.8% (active)"}, {"smiles": "Clc1ccc(C(c2ccc(Cl)cc2)n2cc[n+](CC(OCc3ccc(Cl)cc3Cl)c3ccc(Cl)cc3Cl)c2)cc1", "note": "(configuration not stated)", "inhibition": "28.6% (active)"}, {"smiles": "Cc1cc2ccccn2c1C(C[N+](=O)[O-])c1c(F)cccc1Cl", "note": "(configuration not stated)", "inhibition": "29.6% (active)"}, {"smiles": "CCn1nc(/C=C/c2ccccc2)nc2c(=O)n(C)c(=O)nc1-2", "inhibition": "24.6% (active)"}, {"smiles": "Fc1ccc(C(OCCN2CCN(CCCc3ccccc3)CC2)c2ccc(F)cc2)cc1", "inhibition": "30.4% (active)"}, {"smiles": "CN(C)c1ccc(-[n+]2c(-c3ccccc3)cc(-c3ccccc3)cc2-c2ccccc2)cc1", "inhibition": "23.3% (active)"}, {"smiles": "Cc1cccc(-n2c(O)c(/C=C3/C(c4ccccc4)=Nc4ccccc43)c(=O)[nH]c2=O)c1", "inhibition": "35.8% (active)"}, {"smiles": "O=Cc1cn(Cc2ccc(F)cc2Cl)c2ccccc12", "inhibition": "35.1% (active)"}, {"smiles": "C[C@]12CC[C@H]3[C@@H](CC[C@]4(O)C[C@@H](O)CC[C@]34C=O)[C@@]1(O)CC[C@@H]2C1=CC(=O)OC1", "inhibition": "28% (active)"}, {"smiles": "COc1ccc2c(c1)/C(=C/c1cnc[nH]1)C(=O)N2", "inhibition": "32.2% (active)"}, {"smiles": "N#CC(C#N)=NNc1ccc(-n2ccc(C(F)(F)F)n2)cc1", "inhibition": "31.2% (active)"}, {"smiles": "CCOc1cccc(CNCCc2c(C)[nH]c3ccc(OC(F)(F)F)cc23)c1O", "inhibition": "29.9% (active)"}, {"smiles": "COc1cc2c(cc1OC)-c1c(OC)c(OC)c(OC)c3ccnc(c13)C2=O", "inhibition": "23.6% (active)"}]}, {"target": "Tumor necrosis factor receptor superfamily member 10B (Homo sapiens) (UniProt O14763)", "sequence (O14763 whole entry, looked up)": "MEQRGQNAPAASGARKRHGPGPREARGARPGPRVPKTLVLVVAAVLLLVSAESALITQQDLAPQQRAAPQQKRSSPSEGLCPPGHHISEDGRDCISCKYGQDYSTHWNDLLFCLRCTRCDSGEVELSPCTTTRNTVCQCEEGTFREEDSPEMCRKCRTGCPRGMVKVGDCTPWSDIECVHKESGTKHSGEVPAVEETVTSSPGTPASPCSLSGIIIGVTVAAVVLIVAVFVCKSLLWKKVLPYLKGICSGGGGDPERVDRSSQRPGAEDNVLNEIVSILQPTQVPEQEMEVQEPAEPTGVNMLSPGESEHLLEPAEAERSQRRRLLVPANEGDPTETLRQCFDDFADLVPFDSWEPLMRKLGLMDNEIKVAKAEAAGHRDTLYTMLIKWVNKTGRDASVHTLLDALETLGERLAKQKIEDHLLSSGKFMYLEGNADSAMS", "experiment": "viability loss of caspase-8 NB7 cells with TRAIL – with/without TRAIL, luminescence panel, confirmation (AID 651596; in the data active = activity above about 50%)", "conditions": "NB7 neuroblastoma + caspase-8, TRAIL sensitization, NB7 Caspase-8, with TRAIL, mean of runs, at 10 µM, stronger effect = higher value", "units": {"activity": "%"}, "values": [{"smiles": "COc1cccc(-c2nc3ccc(N4CCN(C)CC4)cc3[nH]2)c1", "activity": 90.4}, {"smiles": "CCCCCCCCCCCCn1ccc(=N)cc1", "activity": 92.9}, {"smiles": "CCOc1ccc(-c2cc(C)[n+](CCN(CC)CC)c(-c3ccc(OCC)cc3)c2)cc1", "activity": 62.5}]}, {"test_system": "not listed separately", "experiment": "viability loss of caspase-8 NB7 cells with TRAIL – with/without TRAIL, luminescence panel, confirmation (AID 651596)", "conditions": "NB7 neuroblastoma + caspase-8, without TRAIL, NB7 Caspase-8, without TRAIL, mean of runs, at 10 µM", "units": {"activity": "%"}, "values": [{"smiles": "COc1cccc(-c2nc3ccc(N4CCN(C)CC4)cc3[nH]2)c1", "activity": 87.8}, {"smiles": "CCCCCCCCCCCCn1ccc(=N)cc1", "activity": 80}, {"smiles": "CCOc1ccc(-c2cc(C)[n+](CCN(CC)CC)c(-c3ccc(OCC)cc3)c2)cc1", "activity": 59.2}]}]}
